Consider 14 compounds from PubChem BioAssay (NCATS).

Each structure is given as a SMILES string. Inconclusive results are not listed. Where a structure was tested more than once in an assay, its records may differ in their call. The source made the active and inactive calls. Unless noted, calls follow the shape of the dose curve; as a rule, active = well fitted curve in the direction sought with a large enough effect; inconclusive = small, poorly fitted or top-dose-only effect, or another doubt; inactive = no such curve, though single readings can be large; an effect the other way counts as inactive or inconclusive.

Test [1] addresses Metallo-beta-lactamase type 2 (Klebsiella pneumoniae) (UniProt C7C422). The experiment in a line: qHTS to identify inhibitors of the New Delhi Metallo-beta-lactamase (NDM): assay validation screen against the NCATS LOPAC Collection (AID 1794843).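 Also: nitrocefin turnover by NDM-1 measured as 485 nm absorbance at plateau; % is scaled to controls: 0 for no effect and ±100 for the full control effect.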 In a few lines: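 NDM-1 at 2 nM final in 50 mM HEPES pH 7.0 with 1 uM ZnSO4 and 0.01% Tween20 was preincubated with library compounds in DMSO. Nitrocefin (50 uM stock) was then added, and absorbance at 485 nm was read at the kinetic plateau.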
Background: Quantitative high-throughput screening tests each substance at several concentrations.

Test [2] has as its target Glutathione peroxidase 1 (Homo sapiens) (UniProt P07203). The experiment in a line: Primary qHTS Assay for Inhibitors of Recombinant Selenoprotein Glutathione Peroxidase 1 (GPX1) (AID 1845191). Also: nearly all actives have a fitted effect of over 65% in size. Also: potency is read from the fitted curve at half-maximal effect. In outline: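 10 nM GPX1 + cpd, 30 min RT; start w/ 1 mM GSH, 0.5 mM cumene hydroperoxide, 0.5 mM NADPH, 100 nM GR, 0.01% BSA; buffer 50 mM Tris-HCl pH 7.5, 2 mM EDTA, 150 mM NaCl; Fl 340/450, 0 & 15 min.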

Test [3] in a line: NCATS anti-infectives library activity on HEK293 viability as a counter-qHTS vs the C. elegans viability qHTS (AID 1745854). Also: potency is read from the fitted curve at half-maximal effect. In outline:
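HEK293 cells, 1500 per well, exposed 24 hr at 37C in 5% CO2 to compounds in a 1:5 titration, up to 41.7 uM final. Viability read as CellTiter-Glo luminescence after 10 min at room temperature.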

Test [4] concerns the target Phospholipid hydroperoxide glutathione peroxidase GPX4 (Homo sapiens) (UniProt P36969). The experiment in a line: Primary qHTS Assay for Inhibitors of Recombinant Selenoprotein Glutathione Peroxidase 4 (GPX4) (AID 1845192). Also: nearly all actives have a fitted effect of over 65% in size. As to activity change, negative = inhibition: % is scaled to controls: 0 for no effect and ±100 for the full control effect. In outline:
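NADPH consumption, followed by fluorescence at 340/450 nm between 0 and 15 min, reports GPX4 activity via coupled glutathione reductase (100 nM). Enzyme 200 nM was pre-exposed to compound 30 min; 0.5 mM cumene hydroperoxide and 1 mM GSH served as substrates.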

Test [5] addresses Catechol O-methyltransferase (Homo sapiens) (UniProt P21964). The experiment in a line: Confirmatory Screen for Target Class Profiling of Small Molecule Inhibitors of Methyltransferases (AID 1745852; calls by dose curve; also: potency is read from the fitted curve at half-maximal effect). The note with it: MTase-Glo luminescence, SAH detection, recombinant enzyme; measured here: COMT max response; stronger effect = lower value.
For test [6], the target named is Guanidinoacetate N-methyltransferase (Homo sapiens) (UniProt Q14353). The test is described as above. The conditions noted are these: MTase-Glo luminescence, SAH detection, recombinant enzyme; activity change, negative = inhibition: at 57.3 µM (top of the series).
Test [7] deals with Nicotinamide N-methyltransferase (Homo sapiens) (UniProt P40261). Described as above. The note with it: MTase-Glo luminescence, SAH detection, recombinant enzyme; measured here: NNMT max response; stronger effect = lower value.
Nicotinamide N-methyltransferase (Homo sapiens), sequence (P40261 whole entry, looked up): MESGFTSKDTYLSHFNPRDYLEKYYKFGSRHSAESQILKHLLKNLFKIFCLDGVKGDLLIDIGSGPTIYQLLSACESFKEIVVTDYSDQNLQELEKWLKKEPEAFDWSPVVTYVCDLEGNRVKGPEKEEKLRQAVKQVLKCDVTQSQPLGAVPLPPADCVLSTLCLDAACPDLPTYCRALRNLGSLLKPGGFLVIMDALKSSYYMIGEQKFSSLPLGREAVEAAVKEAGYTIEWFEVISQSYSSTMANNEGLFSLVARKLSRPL
Test [8] has as its target Phenylethanolamine N-methyltransferase (Homo sapiens) (UniProt P11086). The description is as above. The conditions noted are these: MTase-Glo luminescence, SAH detection, recombinant enzyme; measured here: PNMT max response; stronger effect = lower value.
Test [9] deals with Luciferin 4-monooxygenase (Photinus pyralis) (UniProt P08659). The experiment in a line: Primary firefly luciferase (FLuc) qHTS assay for identification of artifact compounds. (AID 1845220). Also: nearly all actives have a fitted effect of over 60% in size.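 As to activity change, negative = inhibition: plate controls were DMSO vehicle for no effect and no enzyme for full effect.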 The note with it: outcome: dose series up to 54.1 µM. In outline: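 Compounds sat 15 min at room temperature with 10 uM luciferin and 10 uM ATP (pH 7.6 Tris acetate). Firefly luciferase (10 nM final) was then added, and luminescence was read 5 min later. Data normalized to no-enzyme and DMSO controls were Hill-fitted.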

The nature of test [10]: Primary fluorescence-based thiol-reactive (MSTI) qHTS assay for identification of artifact compounds. (AID 1845221).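 Also: thiol-reactive compounds lower the probe fluorescence signal; nearly all actives have a fitted effect of over 65% in size.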 In outline: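 Thiol-reactive compounds detected by quenching of 4 uM MSTI fluorescence (525/598 nm) after 1 h room-temperature dark incubation in PBS pH 7.4, 2% DMSO. qHTS titration; percent inhibition Hill-fitted against Acetyl-MSTI/MSTI controls.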
The target in test [11] is Rap guanine nucleotide exchange factor 3 (Homo sapiens) (UniProt O95398). The experiment in a line: Confirmatory qHTS for antagonist of cAMP-regulated guanine nucleotide exchange factor 3 (EPAC1) (AID 1645880).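 Also: plate controls were DMSO only for no effect and full effect of the ATA control for full effect; nearly all actives have a fitted effect of over 55% in size.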 In a few lines: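 Nucleotide exchange uses 100 nM EPAC1, 250 nM RAP1B-BODIPY-GDP and 50 uM GDP, with compounds in a concentration-titration series. After 5 min at room temperature, fluorescence (480 nm ex/540 nm em) is read every 5 min for 30 min. Data are normalized to control ATA and DMSO.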
Rap guanine nucleotide exchange factor 3 (Homo sapiens), sequence (O95398 whole entry, looked up): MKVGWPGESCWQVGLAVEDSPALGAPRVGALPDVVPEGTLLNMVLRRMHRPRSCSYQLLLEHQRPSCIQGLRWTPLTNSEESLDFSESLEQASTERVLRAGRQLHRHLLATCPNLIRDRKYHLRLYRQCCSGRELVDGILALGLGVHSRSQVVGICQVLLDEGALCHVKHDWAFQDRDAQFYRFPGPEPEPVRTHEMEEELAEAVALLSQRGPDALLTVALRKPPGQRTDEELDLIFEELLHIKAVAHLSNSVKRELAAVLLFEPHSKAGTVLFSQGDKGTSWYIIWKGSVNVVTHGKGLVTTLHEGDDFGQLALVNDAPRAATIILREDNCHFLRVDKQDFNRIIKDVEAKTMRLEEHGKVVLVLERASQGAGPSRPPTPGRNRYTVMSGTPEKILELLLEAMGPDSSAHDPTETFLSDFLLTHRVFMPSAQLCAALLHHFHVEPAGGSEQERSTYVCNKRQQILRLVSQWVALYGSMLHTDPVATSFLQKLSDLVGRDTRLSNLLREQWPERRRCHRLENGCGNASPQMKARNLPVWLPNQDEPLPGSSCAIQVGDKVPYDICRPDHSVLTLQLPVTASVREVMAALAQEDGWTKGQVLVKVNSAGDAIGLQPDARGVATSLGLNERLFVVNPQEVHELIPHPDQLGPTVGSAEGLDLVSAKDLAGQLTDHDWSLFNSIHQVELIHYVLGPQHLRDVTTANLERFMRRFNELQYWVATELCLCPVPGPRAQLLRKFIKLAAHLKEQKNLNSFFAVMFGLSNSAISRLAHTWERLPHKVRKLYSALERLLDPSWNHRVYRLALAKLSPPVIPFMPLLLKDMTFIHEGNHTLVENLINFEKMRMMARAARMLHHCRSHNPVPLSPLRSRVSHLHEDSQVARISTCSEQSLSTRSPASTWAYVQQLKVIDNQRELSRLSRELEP

Test [12] shares this target. The experiment in a line: Confirmatory qHTS for agonist of cAMP-regulated guanine nucleotide exchange factor 3 (EPAC1) (AID 1645881).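 Also: EPAC1 catalysed release of BODIPY-GDP from Rap1B seen as fluorescence loss; 100% = effect of cAMP agonist control; nearly all actives have a fitted effect of over 75% in size.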
Test [13] has as its target Rap guanine nucleotide exchange factor 4 (Homo sapiens) (UniProt Q8WZA2). The experiment in a line: Confirmatory qHTS for agonist of cAMP-regulated guanine nucleotide exchange factor 4 (EPAC2) (AID 1645884).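 Also: nucleotide exchange releases bodipy-GDP from Rap1 and this lowers its fluorescence; % is scaled to controls: 0 for no effect and ±100 for the full control effect; nearly all actives have a fitted effect of over 65% in size.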
The target is the same in test [14]. The experiment in a line: Confirmatory qHTS for antagonist of cAMP-regulated guanine nucleotide exchange factor 4 (EPAC2) (AID 1645885). Also: % is scaled to controls: 0 for no effect and ±100 for the full control effect; nearly all actives have a fitted effect of over 25% in size.
Test [15] can be described thus: Viability counterscreen for antagonist of constitutive androstane receptor (CAR) against the NCATS DSHEA and TCM libraries (AID 1794837).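 Also: compound exposure lasted 24 h before viability reading; 0% is about no effect.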 In outline:
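Counterscreen performed in a 1536-well qHTS format using HepG2-CYP2B6-hCAR cells; samples titrated in the presence of 48 uM CITCO, with viability measured fluorometrically (405/540 nm) after 24 h.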
(A counterscreen serves to expose hits that act by an unwanted route or on another target.)

Test [16] in a line: Viability counterscreen for agonist of constitutive androstane receptor (CAR) against the NCATS DSHEA and TCM libraries (AID 1794838). Also: 0% is about no effect. In a few lines: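 Multiplexed counterscreen: after 24 h compound exposure with 0.75 uM PK11195, HepG2-CYP2B6-hCAR viability was quantified fluorimetrically (CellTiter-Fluor, 405/540 nm) prior to the ONE-Glo luciferase read.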
The target of test [17] is Nuclear receptor subfamily 1 group I member 3 (Homo sapiens) (UniProt Q14994). The experiment in a line: Primary qHTS for agonist of constitutive androstane receptor (CAR) against the NCATS DSHEA and TCM libraries (AID 1794839).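 Also: HepG2 cells expressing human CAR with a CYP2B6 reporter plus PK11195 antagonist; luciferase reporter luminescence read with ONE-Glo; 0% is about no effect.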 In a few lines:
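Concentration–response screen in HepG2-CYP2B6-hCAR cells under 0.75 µM PK11195; 24 h exposure; luminescent reporter signal with multiplexed fluorescent viability.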

Test [18] is described as follows: HepG2 viability counterscreen (readout 2: ATP content) against the NCATS DSHEA and TCM libraries (AID 1794840).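 Also: HepG2 cells exposed to substances for about 24 h; 0% is about no effect.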 In outline: (§1)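 After HepG2 cells attach for ~4 h, substances are added and incubated ~24 h at 37C, 5% CO2. GF-AFC fluorescence then CellTiter-Glo luminescence give protease and ATP readouts.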
Test [19] is described as follows: HepG2 viability counterscreen (readout 1: protease activity) against the NCATS DSHEA and TCM libraries (AID 1794841).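 Also: cells exposed to compounds for about 24 h before the protease read; 0% is about no effect.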 In outline:
as §1

Phospholipid hydroperoxide glutathione peroxidase GPX4 (Homo sapiens), sequence (P36969 whole entry, looked up): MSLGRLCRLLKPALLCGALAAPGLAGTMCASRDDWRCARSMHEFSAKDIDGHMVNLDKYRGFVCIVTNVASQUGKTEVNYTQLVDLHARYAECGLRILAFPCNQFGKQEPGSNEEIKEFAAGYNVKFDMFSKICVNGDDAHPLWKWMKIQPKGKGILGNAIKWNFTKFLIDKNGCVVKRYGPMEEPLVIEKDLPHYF
Glutathione peroxidase 1 (Homo sapiens), sequence (P07203 whole entry, looked up): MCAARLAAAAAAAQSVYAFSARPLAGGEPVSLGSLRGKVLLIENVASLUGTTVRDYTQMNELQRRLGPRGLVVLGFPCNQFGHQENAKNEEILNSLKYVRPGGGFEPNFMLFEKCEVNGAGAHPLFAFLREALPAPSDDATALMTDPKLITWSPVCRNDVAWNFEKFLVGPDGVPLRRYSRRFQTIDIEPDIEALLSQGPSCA
Metallo-beta-lactamase type 2 (Klebsiella pneumoniae), sequence (C7C422 whole entry, looked up): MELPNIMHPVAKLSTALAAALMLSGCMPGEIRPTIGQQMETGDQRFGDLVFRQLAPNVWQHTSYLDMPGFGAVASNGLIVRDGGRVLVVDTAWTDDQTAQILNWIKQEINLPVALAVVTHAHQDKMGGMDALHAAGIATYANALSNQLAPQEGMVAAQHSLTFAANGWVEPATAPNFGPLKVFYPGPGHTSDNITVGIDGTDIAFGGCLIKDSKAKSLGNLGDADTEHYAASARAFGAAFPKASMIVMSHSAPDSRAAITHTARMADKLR
Rap guanine nucleotide exchange factor 4 (Homo sapiens), sequence (Q8WZA2 whole entry, looked up): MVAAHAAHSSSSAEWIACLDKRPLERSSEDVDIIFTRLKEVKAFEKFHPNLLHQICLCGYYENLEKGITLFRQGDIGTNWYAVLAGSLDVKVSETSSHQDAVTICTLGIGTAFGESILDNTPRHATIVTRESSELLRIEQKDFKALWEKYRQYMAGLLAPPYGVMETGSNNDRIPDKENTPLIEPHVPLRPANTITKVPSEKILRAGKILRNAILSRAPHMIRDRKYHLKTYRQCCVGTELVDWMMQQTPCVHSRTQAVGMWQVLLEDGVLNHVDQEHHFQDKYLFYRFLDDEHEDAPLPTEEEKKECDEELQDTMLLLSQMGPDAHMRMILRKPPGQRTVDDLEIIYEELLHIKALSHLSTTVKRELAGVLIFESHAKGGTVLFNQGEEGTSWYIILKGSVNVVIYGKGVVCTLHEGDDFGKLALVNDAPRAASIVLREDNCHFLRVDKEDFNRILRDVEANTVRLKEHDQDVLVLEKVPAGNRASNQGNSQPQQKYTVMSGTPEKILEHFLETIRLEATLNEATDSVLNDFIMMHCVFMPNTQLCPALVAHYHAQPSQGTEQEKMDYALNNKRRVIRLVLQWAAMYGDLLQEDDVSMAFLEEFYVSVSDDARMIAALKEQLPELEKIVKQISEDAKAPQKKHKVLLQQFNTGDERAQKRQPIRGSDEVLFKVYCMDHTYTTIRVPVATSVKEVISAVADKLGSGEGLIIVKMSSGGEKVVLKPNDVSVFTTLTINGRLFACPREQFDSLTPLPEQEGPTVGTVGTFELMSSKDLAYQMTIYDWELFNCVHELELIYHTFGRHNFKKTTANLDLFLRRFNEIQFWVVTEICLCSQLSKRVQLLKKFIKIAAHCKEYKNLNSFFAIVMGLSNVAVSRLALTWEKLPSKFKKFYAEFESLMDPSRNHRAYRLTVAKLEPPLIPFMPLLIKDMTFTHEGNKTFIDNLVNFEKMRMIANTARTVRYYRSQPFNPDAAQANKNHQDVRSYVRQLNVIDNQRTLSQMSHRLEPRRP
Nuclear receptor subfamily 1 group I member 3 (Homo sapiens), sequence (Q14994 whole entry, looked up): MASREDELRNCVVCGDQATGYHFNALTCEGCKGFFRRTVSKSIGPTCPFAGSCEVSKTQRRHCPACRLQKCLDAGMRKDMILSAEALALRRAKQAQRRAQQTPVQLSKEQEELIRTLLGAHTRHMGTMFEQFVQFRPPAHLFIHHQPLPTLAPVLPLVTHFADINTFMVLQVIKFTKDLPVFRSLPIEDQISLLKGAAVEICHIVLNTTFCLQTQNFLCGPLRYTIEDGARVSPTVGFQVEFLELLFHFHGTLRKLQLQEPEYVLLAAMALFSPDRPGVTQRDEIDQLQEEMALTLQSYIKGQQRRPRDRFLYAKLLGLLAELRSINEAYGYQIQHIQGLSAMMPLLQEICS
Catechol O-methyltransferase (Homo sapiens), sequence (P21964 whole entry, looked up): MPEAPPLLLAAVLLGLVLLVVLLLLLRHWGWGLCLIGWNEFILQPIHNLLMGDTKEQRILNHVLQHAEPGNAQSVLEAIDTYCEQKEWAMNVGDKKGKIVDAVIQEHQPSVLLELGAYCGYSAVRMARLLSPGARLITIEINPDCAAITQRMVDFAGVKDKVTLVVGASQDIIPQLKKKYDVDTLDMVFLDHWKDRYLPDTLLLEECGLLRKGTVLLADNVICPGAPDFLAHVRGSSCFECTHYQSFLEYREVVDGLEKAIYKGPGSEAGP
Phenylethanolamine N-methyltransferase (Homo sapiens), sequence (P11086 whole entry, looked up): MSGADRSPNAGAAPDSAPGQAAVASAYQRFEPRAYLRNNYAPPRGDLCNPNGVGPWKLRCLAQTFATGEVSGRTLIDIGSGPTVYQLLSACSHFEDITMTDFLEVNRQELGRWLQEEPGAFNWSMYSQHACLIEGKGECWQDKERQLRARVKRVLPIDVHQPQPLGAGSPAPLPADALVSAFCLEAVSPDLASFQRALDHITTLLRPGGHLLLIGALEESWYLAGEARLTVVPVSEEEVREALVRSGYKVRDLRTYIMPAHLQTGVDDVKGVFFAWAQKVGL

Consider `COc1cc2nc(N3CCCN(C)CC3)nc(NC3CCN(Cc4ccccc4)CC3)c2cc1OC`, for which the outcome in test [1] was “inactive”. For the same compound, the Potency entry in test [2] was “inactive”.
For the compound `CC(N)C12CC3CC(CC(C3)C1)C2` (centres undefined), the Potency entry in test [3] and in [4] was “inactive” in each case. Further, the Potency in test [2] is 6.4 µM (active) and inactive.
As for `CC1CC2C3CCC4=CC(=O)C=C[C@]4(C)[C@@]3(F)[C@@H](O)C[C@]2(C)[C@@]1(O)C(=O)CO` (some centres undefined), the outcome in test [1] is “inactive”. The Potency result in test [2] and in test [4] was “inactive” throughout.
With `O=C(N[C@H](CO)[C@H](O)c1ccc([N+](=O)[O-])cc1)C(Cl)Cl`, the Potency entry in test [3], in [2] and in [4] was “inactive” in each case.
Take `COc1cc2ncnc(Nc3cccc(Cl)c3)c2cc1OC`: the activity in test [5] is -45.8%; in test [7], -29.1%; in test [8], -45.8%. For the same compound, in test [6], the Potency is 30.4 µM (active). Further, the outcome in [1] and in test [9] was “inactive” each time. For the same compound, the Potency entry in test [2], in test [4] and in test [10] was “inactive” throughout.
For `CCN(CC)CCn1c(=O)c(Cc2ccc(OC)cc2)nc2ccccc21`, the outcome in test [1] was “inactive”. Moreover, the Potency entry in [2] and in test [4] was “inactive” in each case.
For `CCOC(=O)c1ccc(OC(=O)CCCCCN=C(N)N)cc1`, the Potency result in [3], in test [2] and in test [4] was “inactive” each time.
Regarding `O=P(O)(O)C(O)(Cc1cccnc1)P(=O)(O)O`, the Potency result in test [3], in test [2], in test [4] and in test [10] was “inactive” each time. In addition, the activity change, negative = inhibition in test [9] was -16.9% [at 6.45 µM] (inactive). Moreover, the outcome in test [9] was “inactive”.
Consider `C1CCC(C(CC2CCCCN2)C2CCCCC2)CC1` (centres undefined), for which the Potency in [3] is 15.8 µM (active). Further, the Potency result in test [2] and in test [4] was “inactive” in each case.
As for `CC1=C(C(=O)O)N2C(=O)[C@@H](NC(=O)C(N)c3ccccc3)[C@H]2SC1` (some centres undefined), the outcome in [1] is “inactive”. The Potency result in [2] and in [4] was “inactive” throughout.
For `CCN[C@H]1C[C@H](C)S(=O)(=O)c2sc(S(N)(=O)=O)cc21`, the Potency result in test [3], in [2] and in test [4] was “inactive” throughout.
On to `CC(=O)Oc1ccccc1C(=O)Nc1ncc([N+](=O)[O-])s1`, for which the Potency result in [3], in [2] and in test [4] was “inactive” throughout.
With `CN(C)CCc1c[nH]c2ccc(C[C@H]3COC(=O)N3)cc12`, the outcome in test [11], in test [12], in [13], in test [14] and in test [9] was “inactive” each time. The Potency result in [2], in test [4] and in [10] was “inactive” throughout.
In the case of `O=C(O)c1cccnc1`, the outcome in test [15], in test [16], in [17], in [18] and in test [19] was “inactive” each time. The Potency result in test [2] and in test [4] was “inactive” each time.
